Experimental data: the supplement of paper PMC10849652
About 8,800 targets were measured; listed, in parts, are those with a hit and a random draw of the rest. About 0.5% of all pairs of compound and target were hits. Unmarked numbers belong to inactive results.

How the values were obtained:
Assay in all cases: log2 fold change, soluble protein after heating vs DMSO (PISA); higher = thermal stabilisation; K562 lysate, 10 uM; active = over 0.2 and 3.5 SD of the protein, either way, in both replicates (recomputed)
[1] = compound: C=CC(=O)N1CCC[C@@H](n2nc(-c3ccc(Oc4ccccc4)cc3)c3c(N)ncnc32)C1 [ibrutinib]
Procedure, shortened: (§1)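 Log-two fold change in thermal stability relative to solvent controls is reported from duplicates. For each sample, crude K562 extract from dounce-homogenised pellets in PBS pH 7.4 with 1 mM MgCl2, at 1 mg/mL protein, was treated with 10 μM compound for 30 min. Aliquots heated for 3 min across 48°C-58°C were pooled, brought to 0.5% NP-40 at 4°C and cleared at 21,000xg for 90 min. The supernatant was quantified by TMTpro 16plex LC-MS/MS with channel sums equalised.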

[2] = compound: CC(=O)c1cnc2ccc(-c3cc(Cl)c(O)c(Cl)c3)nc2c1N[C@H]1CC[C@H](CN(C)C)CC1
Procedure, shortened: as §1

[3] = compound: CC(C)(C)Cn1c(N)nc2ccc(-c3[nH]c(C(C)(C)C)nc3-c3ccc(F)cc3)nc21 [ralimetinib]
Procedure, shortened: as §1

[4] = compound: CC(C)(O)CC(=O)NCCn1ccc2ncnc(Nc3ccc(Oc4cccc(C(F)(F)F)c4)c(Cl)c3)c21
Procedure, shortened: as §1

[5] = compound: CC(C)C1=C2N=C(C=C(N2N=C1)NCC3=CC=CC=C3)NCCCCCCN
Procedure, shortened: as §1

[6] = compound: CC1=C(C(CC(=O)N1)C2=CC=C(C=C2)C(F)(F)F)C(=O)NC3=C(C=C4C(=C3)C=NN4)F
Procedure, shortened: as §1

[7] = compound: CC1=C(C2=C(C=C1)C(=O)C3=CC=CC=C3N2CCCN)C
Procedure, shortened: as §1

[8] = compound: CC1=C(C=C(C=C1)NC(=O)C2=CC(=CC=C2)C(C)(C)C#N)NC3=CC4=C(C=C3)N=CN(C4=O)C
Procedure, shortened: as §1

[9] = compound: CC1=C(C=C(C=C1)NC(=O)C2=CC(=CC=C2)N(C)C)NC(=O)C3=CC=C(C=C3)O
Procedure, shortened: as §1

[10] = compound: CC1=CC=C(C=C1)SC2=C3C=C(SC3=CN=C2)C(=O)N
Procedure, shortened: as §1

UniProt P25098, sequence (P25098 whole entry, looked up): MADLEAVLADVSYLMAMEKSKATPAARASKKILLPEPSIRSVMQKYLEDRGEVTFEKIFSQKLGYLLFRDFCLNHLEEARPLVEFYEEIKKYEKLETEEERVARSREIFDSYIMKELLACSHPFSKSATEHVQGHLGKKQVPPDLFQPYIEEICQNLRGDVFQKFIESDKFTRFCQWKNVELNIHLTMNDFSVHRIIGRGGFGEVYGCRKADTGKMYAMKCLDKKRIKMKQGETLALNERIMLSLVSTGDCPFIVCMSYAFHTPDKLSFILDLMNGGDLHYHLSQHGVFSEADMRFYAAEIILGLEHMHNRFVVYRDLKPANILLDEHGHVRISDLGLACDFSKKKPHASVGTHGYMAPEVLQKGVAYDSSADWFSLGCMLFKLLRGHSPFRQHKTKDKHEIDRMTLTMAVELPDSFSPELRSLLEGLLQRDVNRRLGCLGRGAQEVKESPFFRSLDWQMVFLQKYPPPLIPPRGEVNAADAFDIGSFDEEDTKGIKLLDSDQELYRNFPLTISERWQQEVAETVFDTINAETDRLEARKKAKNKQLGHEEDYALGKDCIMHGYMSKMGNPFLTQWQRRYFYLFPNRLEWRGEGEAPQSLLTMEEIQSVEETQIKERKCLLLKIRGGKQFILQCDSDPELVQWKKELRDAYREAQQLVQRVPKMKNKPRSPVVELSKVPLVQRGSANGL
UniProt Q9BVP2, sequence (Q9BVP2 whole entry, looked up): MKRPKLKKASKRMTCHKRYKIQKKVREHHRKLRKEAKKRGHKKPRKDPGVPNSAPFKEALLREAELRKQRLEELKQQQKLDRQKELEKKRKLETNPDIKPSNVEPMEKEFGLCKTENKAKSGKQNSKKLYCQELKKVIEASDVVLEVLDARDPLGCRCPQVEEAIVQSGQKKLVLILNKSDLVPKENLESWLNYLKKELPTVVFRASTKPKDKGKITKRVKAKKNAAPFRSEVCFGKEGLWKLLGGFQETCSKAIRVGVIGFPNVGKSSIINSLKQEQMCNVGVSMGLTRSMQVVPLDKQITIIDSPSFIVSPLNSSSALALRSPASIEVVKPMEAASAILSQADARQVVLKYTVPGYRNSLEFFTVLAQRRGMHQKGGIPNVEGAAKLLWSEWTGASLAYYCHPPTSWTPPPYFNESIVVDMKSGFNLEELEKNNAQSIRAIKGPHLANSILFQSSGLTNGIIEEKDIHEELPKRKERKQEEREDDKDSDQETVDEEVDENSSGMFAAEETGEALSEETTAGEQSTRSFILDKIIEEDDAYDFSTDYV
UniProt Q9Y4H2, sequence (Q9Y4H2 whole entry, looked up): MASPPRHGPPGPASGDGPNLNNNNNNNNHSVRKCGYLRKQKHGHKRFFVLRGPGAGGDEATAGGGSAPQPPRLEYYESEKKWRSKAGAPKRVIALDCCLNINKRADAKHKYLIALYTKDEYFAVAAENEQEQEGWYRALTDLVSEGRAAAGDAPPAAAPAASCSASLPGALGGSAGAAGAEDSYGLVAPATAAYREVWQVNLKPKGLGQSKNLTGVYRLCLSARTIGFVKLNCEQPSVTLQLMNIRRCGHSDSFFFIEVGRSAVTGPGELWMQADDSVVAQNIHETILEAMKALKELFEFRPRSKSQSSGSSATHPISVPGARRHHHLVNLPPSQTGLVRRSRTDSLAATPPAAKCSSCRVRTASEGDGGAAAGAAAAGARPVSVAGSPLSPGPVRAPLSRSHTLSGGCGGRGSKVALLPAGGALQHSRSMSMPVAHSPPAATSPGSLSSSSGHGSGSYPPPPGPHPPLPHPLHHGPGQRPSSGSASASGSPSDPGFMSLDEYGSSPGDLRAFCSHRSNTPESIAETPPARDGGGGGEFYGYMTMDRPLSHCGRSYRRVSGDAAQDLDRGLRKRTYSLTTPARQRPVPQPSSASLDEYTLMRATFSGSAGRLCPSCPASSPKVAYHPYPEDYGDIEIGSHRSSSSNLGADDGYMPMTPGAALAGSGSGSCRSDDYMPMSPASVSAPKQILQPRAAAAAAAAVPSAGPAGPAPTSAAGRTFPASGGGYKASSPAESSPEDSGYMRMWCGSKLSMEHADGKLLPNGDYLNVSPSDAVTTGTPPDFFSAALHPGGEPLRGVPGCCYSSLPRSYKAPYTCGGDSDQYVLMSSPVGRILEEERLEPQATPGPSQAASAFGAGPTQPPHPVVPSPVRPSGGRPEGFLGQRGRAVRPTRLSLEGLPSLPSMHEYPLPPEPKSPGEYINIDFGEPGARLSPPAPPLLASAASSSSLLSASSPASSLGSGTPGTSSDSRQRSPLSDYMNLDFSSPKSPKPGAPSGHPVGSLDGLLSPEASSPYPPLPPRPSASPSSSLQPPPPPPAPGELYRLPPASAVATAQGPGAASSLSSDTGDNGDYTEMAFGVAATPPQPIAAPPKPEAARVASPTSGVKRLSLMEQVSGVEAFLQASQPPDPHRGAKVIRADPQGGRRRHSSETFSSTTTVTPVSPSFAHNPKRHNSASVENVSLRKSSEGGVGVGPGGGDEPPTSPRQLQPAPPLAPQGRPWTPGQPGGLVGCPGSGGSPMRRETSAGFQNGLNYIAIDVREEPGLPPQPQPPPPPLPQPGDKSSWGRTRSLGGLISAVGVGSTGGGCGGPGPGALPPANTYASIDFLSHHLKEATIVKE
UniProt O15550, sequence (O15550 whole entry, looked up): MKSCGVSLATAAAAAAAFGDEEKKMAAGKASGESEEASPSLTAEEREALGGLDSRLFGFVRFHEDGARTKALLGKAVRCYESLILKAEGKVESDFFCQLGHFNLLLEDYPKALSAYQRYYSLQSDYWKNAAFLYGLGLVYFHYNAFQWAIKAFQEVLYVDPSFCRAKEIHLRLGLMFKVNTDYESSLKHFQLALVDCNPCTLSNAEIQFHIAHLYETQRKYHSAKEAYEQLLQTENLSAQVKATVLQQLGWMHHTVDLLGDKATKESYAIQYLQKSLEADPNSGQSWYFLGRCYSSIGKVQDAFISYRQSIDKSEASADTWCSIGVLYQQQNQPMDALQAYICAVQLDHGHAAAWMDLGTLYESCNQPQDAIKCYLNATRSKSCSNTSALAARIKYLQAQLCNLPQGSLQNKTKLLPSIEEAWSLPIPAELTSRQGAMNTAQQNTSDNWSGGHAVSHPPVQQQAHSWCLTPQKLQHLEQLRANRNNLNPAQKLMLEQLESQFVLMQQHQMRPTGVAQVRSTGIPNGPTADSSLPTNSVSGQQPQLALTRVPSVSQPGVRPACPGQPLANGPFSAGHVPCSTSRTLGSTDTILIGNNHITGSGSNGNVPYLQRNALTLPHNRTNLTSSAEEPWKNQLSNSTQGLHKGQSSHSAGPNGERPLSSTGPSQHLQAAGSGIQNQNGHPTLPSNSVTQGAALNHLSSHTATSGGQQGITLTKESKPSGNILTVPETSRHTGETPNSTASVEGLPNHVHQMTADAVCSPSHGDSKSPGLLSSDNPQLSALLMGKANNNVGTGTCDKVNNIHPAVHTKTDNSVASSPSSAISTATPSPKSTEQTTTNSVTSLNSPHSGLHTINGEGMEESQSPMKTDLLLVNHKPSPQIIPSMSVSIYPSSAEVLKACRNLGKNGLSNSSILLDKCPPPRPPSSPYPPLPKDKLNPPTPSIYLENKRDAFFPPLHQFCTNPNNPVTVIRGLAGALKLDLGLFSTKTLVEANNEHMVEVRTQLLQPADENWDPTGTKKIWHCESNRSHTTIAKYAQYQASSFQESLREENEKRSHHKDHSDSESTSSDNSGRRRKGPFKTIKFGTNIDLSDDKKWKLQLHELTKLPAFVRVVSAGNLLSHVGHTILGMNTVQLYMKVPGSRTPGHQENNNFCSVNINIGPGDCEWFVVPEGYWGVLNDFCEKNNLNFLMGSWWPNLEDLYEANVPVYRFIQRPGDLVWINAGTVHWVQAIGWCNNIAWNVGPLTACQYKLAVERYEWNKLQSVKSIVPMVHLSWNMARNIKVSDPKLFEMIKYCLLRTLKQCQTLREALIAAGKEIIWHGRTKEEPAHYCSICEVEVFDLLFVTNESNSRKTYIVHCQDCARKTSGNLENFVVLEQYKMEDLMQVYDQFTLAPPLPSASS
UniProt Q75QN2, sequence (Q75QN2 whole entry, looked up): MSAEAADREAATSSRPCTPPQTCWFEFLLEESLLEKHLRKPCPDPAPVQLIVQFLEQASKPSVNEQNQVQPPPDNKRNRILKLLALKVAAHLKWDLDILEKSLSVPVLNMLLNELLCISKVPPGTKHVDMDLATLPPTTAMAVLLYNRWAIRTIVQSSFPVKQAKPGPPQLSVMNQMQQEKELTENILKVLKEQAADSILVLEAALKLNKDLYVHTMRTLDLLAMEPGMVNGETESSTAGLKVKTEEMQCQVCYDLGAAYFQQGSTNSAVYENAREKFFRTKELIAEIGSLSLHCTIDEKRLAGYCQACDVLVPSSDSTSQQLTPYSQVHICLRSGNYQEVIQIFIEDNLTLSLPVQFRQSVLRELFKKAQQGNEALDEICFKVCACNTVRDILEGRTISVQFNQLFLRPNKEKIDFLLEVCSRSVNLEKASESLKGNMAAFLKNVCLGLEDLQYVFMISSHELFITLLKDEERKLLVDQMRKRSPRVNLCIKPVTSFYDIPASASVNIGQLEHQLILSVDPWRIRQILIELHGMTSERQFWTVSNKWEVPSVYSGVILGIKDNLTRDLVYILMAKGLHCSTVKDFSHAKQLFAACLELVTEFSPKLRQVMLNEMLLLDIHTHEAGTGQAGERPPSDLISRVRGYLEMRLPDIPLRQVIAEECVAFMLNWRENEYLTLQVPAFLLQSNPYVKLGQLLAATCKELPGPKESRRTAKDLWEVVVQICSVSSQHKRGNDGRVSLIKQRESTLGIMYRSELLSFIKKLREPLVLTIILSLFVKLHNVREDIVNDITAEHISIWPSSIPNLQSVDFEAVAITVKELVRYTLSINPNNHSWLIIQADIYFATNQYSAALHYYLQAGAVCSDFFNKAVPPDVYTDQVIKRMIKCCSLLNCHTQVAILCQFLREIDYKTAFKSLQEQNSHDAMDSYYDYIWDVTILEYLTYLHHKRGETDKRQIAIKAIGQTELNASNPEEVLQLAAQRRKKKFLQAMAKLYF
UniProt P17096, sequence (P17096 whole entry, looked up): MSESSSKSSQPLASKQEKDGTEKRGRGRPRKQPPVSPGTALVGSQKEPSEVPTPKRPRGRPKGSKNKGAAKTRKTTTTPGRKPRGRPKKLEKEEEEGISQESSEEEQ

Target	log2 fold change [1]	log2 fold change [2]	log2 fold change [3]	log2 fold change [4]	log2 fold change [5]	log2 fold change [6]	log2 fold change [7]	log2 fold change [8]	log2 fold change [9]	log2 fold change [10]
HECTD3 (UniProt Q5T447)	0.054	0.019	0.037	-0.027	-0.022	-0.043	0.022	-0.014	0.002	0.011
INTS1 (UniProt Q8N201)	-0.103	0.177	0.053	-0.007	-0.052	-0.052	0.038	-0.032	0.035	0.026
IRAK4 (UniProt Q9NWZ3)	0	0.195	0	-0.018	-0.01	-0.018	-0.011	-0.018	0.008	-0.041
HACE1 (UniProt Q8IYU2)	-0.034	-0.062	0	-0.056	0.041	-0.042	-0.042	-0.07	0.08	0.01
GSK3B isoform 2 (UniProt P49841)	-0.064	0.344	-0.012	-0.008	-0.016	-0.04	-0.006	-0.018	-0.029	0.189
GRB10 (UniProt Q13322)	0.015	-0.039	-0.006	-0.032	0.014	0.04	-0.015	-0.032	-0.006	0.066
GRK2 (UniProt P25098)	0.002	0.011	0.006	0.036	0	0.151	0.014	-0.048	0.007	-0.031
IMPDH1 isoform 6 (UniProt P20839)	-0.007	0.009	0.034	-0.007	0.01	-0.039	0.033	0.014	-0.005	-0.004
KHK isoform 2 (UniProt P50053)	0.023	0.039	0.001	-0.032	-0.033	0.013	-0.025	0.185	-0.033	-0.04
HNRNPM (UniProt P52272)	-0.031	0.024	0.034	-0.048	0.02	0.051	0.062	-0.183	0.021	0.007
INTS5 (UniProt Q6P9B9)	0.051	0.056	0.051	-0.038	-0.06	-0.013	0.021	0	0.039	0.003
HMGA1 (UniProt P17096)	0.004	-0.022	-0.024	-0.043	0.002	-0.03	0.075	-0.008	-0.023	-0.017
HADHB (UniProt P55084)	0.086	-0.05	0.002	0.104	-0.024	-0.046	0.028	0.062	-0.03	0.077
IGF2BP2 (UniProt Q9Y6M1)	0.035	0.007	0.056	0.035	0.007	-0.008	-0.036	-0.075	0.006	0.056
INTS8 (UniProt Q75QN2)	0.024	0.028	0.058	-0.028	0.009	-0.021	-0.179	0.023	-0.033	0.031
ILKAP (UniProt Q9H0C8)	-0.018	0	-0.007	0.031	-0.032	0.007	0.037	-0.016	0	-0.002
HERC2 (UniProt O95714)	0.001	0.053	0.002	0.02	0.082	0.028	-0.063	0.021	0.041	0.015
IARS2 (UniProt Q9NSE4)	-0.006	-0.008	-0.005	0.007	-0.025	-0.031	0.016	0.005	0.013	-0.031
HLTF (UniProt Q14527)	0.016	0.054	0.024	-0.017	-0.023	0.046	0.048	-0.022	0.003	-0.018
HNRNPUL2 (UniProt Q1KMD3)	-0.019	-0.674 (active)	-0.018	-0.02	0.021	-0.022	-0.03	0.011	0.032	0
KDM1A (UniProt O60341)	0.007	-0.011	0.018	-0.016	0.019	-0.004	0.003	-0.004	0.044	0.003
GNL3 (UniProt Q9BVP2)	0.023	-0.063	-0.026	-0.021	0.05	-0.005	-0.073	0.009	-0.007	-0.057
GSE1 (UniProt Q14687)	0.006	-0.021	0.015	-0.026	-0.004	-0.009	0.008	-0.055	0.035	-0.016
GTF2I (UniProt P78347)	-0.004	-0.002	0.007	-0.004	0.012	-0.007	0.005	-0.027	0.033	-0.001
HSPA8 (UniProt E9PK54)	0.065	-0.086	-0.013	-0.132	0.004	-0.019	0.008	-0.076	-0.019	0.014
HNRNPD isoform 2 (UniProt Q14103)	0	-0.142	-0.039	-0.01	0.016	-0.046	0.001	0.034	-0.014	-0.011
IRS2 (UniProt Q9Y4H2)	-0.089	-0.209	0.014	0.047	0.03	0.049	-0.079	0.118	-0.051	0.254
GNE isoform 2 (UniProt Q9Y223)	-0.036	0.009	0.033	-0.036	-0.007	-0.011	-0.036	-0.001	0.069	0.009
KDM6A (UniProt O15550)	-0.007	0.012	0.003	-0.028	0.025	-0.007	-0.065	0.009	-0.004	0.022
HAUS8 (UniProt Q9BT25)	0.049	-0.01	0.054	0.011	-0.012	-0.044	-0.062	0.003	0.033	0.036
